The results in this text go back to PubChem BioAssay (EPA / NIEHS).

Read-out in assay [1]: X-box binding protein 1 (XBP1), XBP1 (gene 7494)
The experiment in a line: LTEA_HepaRG_XBP1: Life Technologies and Expression Analysis (LTEA) Assay for X-box binding protein 1 (XBP1) using HepaRG (AID 2283540; active = hit-call score of the fitted dose curve at least 0.9, where 1 is the maximum; inactive = score below 0.9). The following applies: mRNA level, 48 h; actives raise or lower the signal. Put shortly: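 Differentiated human HepaRG cells in serum-free induction medium were exposed in duplicate for 48 h to eight half-log concentrations up to 100 uM in 0.5% DMSO. XBP1 mRNA was quantified by qRT-PCR, normalised to ACTB, GAPDH and POLR2A, with bidirectional fitting against DMSO.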

Assay [2] can be described thus: LTEA_HepaRG_LDH_cytotoxicity: Cytotoxicity Assessment in the Life Technologies and Expression Analysis (LTEA) Assay (AID 2283563).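 For AC50: LDH activity released into spent culture medium as a marker of cell death.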 An outline of the steps:
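Differentiated human HepaRG cells, plated 48 h beforehand, were switched to serum-free induction medium and exposed for 48 h to eight half-log concentrations (top 100 uM) in 0.5% DMSO. LDH was measured in spent medium; activity was fitted relative to DMSO vehicle.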

A short description of assay [3]: TOX21_p53_BLA_p2_viability: Viability Assessment in the Tox21 HCT-116 p53 Agonism Beta-lactamase Assay, Phase 2 (AID 2283591).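 Note: compound exposure lasted 16 h at 37 °C; actives lower the ATP signal meaning cytotoxicity.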 An outline of the steps: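 HCT-116 p53-bla cells (4000/well) rested 5 h at 37C, then received compounds in DMSO (217-fold dilution) for 16 h at 37C, 5% CO2. After the CCF4 read, CellTiter-Glo was added; ATP luminescence was read after 30 min at room temperature.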

Assay [4] concerns the target Cellular tumor antigen p53 (Homo sapiens) (UniProt P04637). Description: TOX21_p53_BLA_p2_ratio: Tox21 HCT-116 p53 Agonism Beta-lactamase Assay, Ratio, Phase 2 (AID 2283592). An outline of the steps: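 HCT116 cells carrying a p53-responsive beta-lactamase reporter were plated, incubated 5 h at 37C, then dosed with compounds in DMSO (217-fold dilution) for 16 h. CCF4-AM substrate was added for 2 h at room temperature; the 460/530 nm emission ratio gave gain-of-signal activity relative to DMSO.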

A short description of assay [5]: TOX21_p53_BLA_p3_viability: Viability Assessment in the Tox21 HCT-116 p53 Agonism Beta-lactamase Assay, Phase 3 (AID 2283593).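 Note: cells exposed to compound for 16 h before reading.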 Put shortly:
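HCT-116 cells (4000/well) rested 5 h at 37C, then got DMSO compounds by pin tool (217-fold dilution) for 16 h at 37C, 5% CO2. After the bla read, CellTiter-Glo was added and luminescence read at 30 min, room temperature.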

Assay [6] has as its target Cellular tumor antigen p53 (Homo sapiens) (UniProt P04637). The experiment in a line: TOX21_p53_BLA_p3_ratio: Tox21 HCT-116 p53 Agonism Beta-lactamase Assay, Ratio, Phase 3 (AID 2283596). Put shortly: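 HCT116 p53-bla cells (4000/well) given compound in DMSO (217-fold dilution) after 5 h, incubated 16 h at 37C. CCF4-AM substrate 2 h at room temperature; 460/530 nm emission ratio, gain fitted against DMSO.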

Assay [7] is described as follows: TOX21_p53_BLA_p4_viability: Viability Assessment in the Tox21 HCT-116 p53 Agonism Beta-lactamase Assay, Phase 4 (AID 2283597).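 Note: hits lower the luminescence signal meaning cytotoxicity.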 Put shortly:
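HCT116 p53-bla cells (4000/well) rested 5 h at 37C, then received compounds in DMSO (217-fold dilution) for 16 h at 37C, 5% CO2. CellTiter-Glo was added after the CCF4-AM read, and luminescence was read after 30 min at room temperature.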

In assay [8] the target is Cellular tumor antigen p53 (Homo sapiens) (UniProt P04637). The experiment in a line: TOX21_p53_BLA_p5_ratio: Tox21 HCT-116 p53 Agonism Beta-lactamase Assay, Ratio, Phase 5 (AID 2283599). An outline of the steps: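 HCT-116 cells carrying a p53-inducible beta-lactamase reporter were seeded at 4000 cells/well and dosed after 5 h with compound in DMSO (217-fold dilution). After 16 h at 37C, CCF4-AM substrate was added for 2 h, and the 460/530 nm emission ratio was scored as gain-of-signal versus DMSO.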

A short description of assay [9]: TOX21_p53_BLA_p5_viability: Viability Assessment in the Tox21 HCT-116 p53 Agonism Beta-lactamase Assay, Phase 5 (AID 2283600). Put shortly:
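Cells were plated at 4000/well, rested 5 h at 37C, then given compounds in DMSO (217-fold dilution) for 16 h at 37C, 5% CO2. Following the CCF4-AM beta-lactamase read, CellTiter-Glo was added and luminescence was read after 30 min at room temperature.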

Assay [10] addresses Cellular tumor antigen p53 (Homo sapiens) (UniProt P04637). The experiment in a line: TOX21_p53_BLA_p4_ratio: Tox21 HCT-116 p53 Agonism Beta-lactamase Assay, Ratio, Phase 4 (AID 2283601). An outline of the steps:
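HCT116 cells carrying an inducible beta-lactamase reporter were plated at 4000 cells/well, rested 5 h, then exposed to compounds in DMSO (217-fold dilution) for 16 h at 37C. CCF4-AM substrate was loaded 2 h at room temperature; 460/530 nm emission ratio scored gain-of-signal versus DMSO.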

The nature of assay [11]: Tanguay_ZF_120hpf_YSE_legacy: (Legacy) Oregon State University Tanguay Lab 120 Hour Post-fertilization zebrafish Assay for Yolk Sac Edema (AID 2283634).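 For AC50: actives raise the incidence of yolk sac edema above the DMSO baseline.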 An outline of the steps:
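Tropical 5D wild-type embryos, dechorionated with pronase at 4 hpf, were exposed singly from 6 hpf to 120 hpf under static, sealed, dark conditions at 28C with 0.64% DMSO final. Yolk sac edema was scored present/absent by brightfield microscopy.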

Assay [12] is described as follows: Tanguay_ZF_120hpf_AXIS_legacy: (Legacy) Oregon State University Tanguay Lab 120 Hour Post-fertilization zebrafish Assay for Body Axis Malformation (AID 2283635).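 For AC50: potency for an increased fraction of larvae scored with body axis malformation.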 An outline of the steps: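 Tropical 5D wild-type zebrafish embryos, dechorionated with pronase at 4 hpf, were placed singly in wells at 6 hpf and exposed statically to test chemical (0.64% DMSO final) at 28C until 120 hpf, then scored by brightfield for body axis defects.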

Assay [13] can be described thus: Tanguay_ZF_120hpf_EYE_legacy: (Legacy) Oregon State University Tanguay Lab 120 Hour Post-fertilization zebrafish Assay for Eye Malformation (AID 2283636).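 Note: binary presence or absence of eye malformation scored by brightfield in 120 hpf larvae.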 Put shortly:
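Dechorionated wild-type Tropical 5D zebrafish embryos were exposed statically from 6 hpf, one per well, to 120 hpf at 28C in sealed, foil-covered plates with 0.64% DMSO. Eye malformation was scored present/absent by brightfield microscopy against DMSO controls.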

The nature of assay [14]: Tanguay_ZF_120hpf_JAW_legacy: (Legacy) Oregon State University Tanguay Lab 120 Hour Post-fertilization zebrafish Assay for Jaw Malformation (AID 2283638).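 For AC50: active means more embryos with jaw malformation than DMSO controls.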 Put shortly: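 Tropical 5D wild-type embryos, dechorionated with pronase at 4 hpf, were placed singly per well at 6 hpf and statically exposed at 28C until 120 hpf (0.64% DMSO final). Jaw malformation scored as present/absent by brightfield microscopy at 120 hpf, analyzed relative to DMSO.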

The nature of assay [15]: Tanguay_ZF_120hpf_OTIC_legacy: (Legacy) Oregon State University Tanguay Lab 120 Hour Post-fertilization zebrafish Assay for Otic Vesicle Malformation (AID 2283639). Put shortly: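 Embryos from 5D wild-type adults exposed in plates; DMSO 0.64% v/v final. Sealed, light-protected, 28C, static to 120 hpf. Otic vesicle malformation recorded as binary endpoint; gain-of-signal fitted vs DMSO.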

Assay [16] in a line: Tanguay_ZF_120hpf_PE_legacy: (Legacy) Oregon State University Tanguay Lab 120 Hour Post-fertilization zebrafish Assay for Pericardial Edema (AID 2283640).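 For AC50: potency for increased incidence of pericardial edema versus DMSO baseline.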 An outline of the steps:
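Tropical 5D wild-type zebrafish embryos were exposed statically to 120 hpf at 28C, sealed and foil-covered, in 0.64% DMSO final. Pericardial edema was scored present/absent by brightfield microscopy; dead embryos were not scored.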

Assay [17] is described as follows: Tanguay_ZF_120hpf_MORT_legacy: (Legacy) Oregon State University Tanguay Lab 120 Hour Post-fertilization zebrafish Assay for Mortality (AID 2283633).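 For AC50: fitted as increase in binary mortality versus DMSO negative control.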 Put shortly: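 Dechorionated Tropical 5D wild-type zebrafish embryos, one per well from 6 hpf, were statically exposed at 28C in the dark until 120 hpf (0.64% DMSO final). Mortality was scored as present/absent by brightfield microscopy, fitted positively versus DMSO.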

A short description of assay [18]: Tanguay_ZF_120hpf_BRAI_legacy: (Legacy) Oregon State University Tanguay Lab 120 Hour Post-fertilization zebrafish Assay for Brain Malformation (AID 2283641). An outline of the steps:
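Tropical 5D wild-type zebrafish embryos were exposed statically in sealed, foil-covered plates at 28C until 120 hpf, with 0.64% (vol/vol) final DMSO. Brain malformation was scored present/absent by brightfield microscopy, relative to DMSO baseline.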

Assay [19] can be described thus: Tanguay_ZF_120hpf_SNOU_legacy: (Legacy) Oregon State University Tanguay Lab 120 Hour Post-fertilization zebrafish Assay for Snout Malformation (AID 2283637). An outline of the steps:
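Tropical 5D wild-type zebrafish embryos, dechorionated with pronase at 4 hpf, were exposed singly from 6 hpf to 120 hpf statically at 28C in 0.64% DMSO. Snout malformation was scored present/absent by brightfield microscopy, fitted against DMSO.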

As a reminder, the AC50 is the midpoint of the concentration-response curve, whichever way the signal moves.

Each structure is given as a SMILES string. Records with an inconclusive call do not appear. The source holds several records for some structures; these can differ, active in one and inactive in another. Calls of active or inactive are those of the source. Rule for the calls, unless noted: active = hit-call score of the fitted dose curve at least 0.9, where 1 is the maximum; inconclusive = response in the unintended direction; inactive = score below 0.9.

Chain of Cellular tumor antigen p53 (Homo sapiens) (P04637 whole entry, looked up): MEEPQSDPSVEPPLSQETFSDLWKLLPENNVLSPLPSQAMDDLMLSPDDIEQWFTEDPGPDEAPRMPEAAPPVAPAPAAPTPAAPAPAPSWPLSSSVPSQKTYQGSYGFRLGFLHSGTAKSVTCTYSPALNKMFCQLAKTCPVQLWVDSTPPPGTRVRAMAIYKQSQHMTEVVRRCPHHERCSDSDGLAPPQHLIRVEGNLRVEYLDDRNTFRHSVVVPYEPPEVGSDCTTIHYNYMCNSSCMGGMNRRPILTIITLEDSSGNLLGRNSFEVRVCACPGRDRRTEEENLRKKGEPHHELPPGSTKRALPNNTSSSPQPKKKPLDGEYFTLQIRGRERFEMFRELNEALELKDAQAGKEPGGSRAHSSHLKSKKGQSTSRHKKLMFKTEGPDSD

Consider `CO[C@H]1/C=C/O[C@@]2(C)Oc3c(C)c(O)c4c(O)c(c(/C=N/N5CCN(C)CC5)c(O)c4c3C2=O)NC(=O)/C(C)=C\C=C\[C@H](C)[C@H](O)[C@@H](C)[C@@H](O)[C@@H](C)[C@H](OC(C)=O)[C@@H]1C`, for which the compound was called inactive in assay [1], in assay [2], in [3], in [4], in assay [5] and in assay [6]. For the same compound, the outcome in assay [7], in assay [8], in assay [9], in [10], in assay [11] and in [12] was inactive. The call in assay [13], in assay [14], in [15] and in [16] was inactive.

As to `CCN(Cc1cccnc1)C(=O)c1cccc(Cl)c1[C@]1(C)C(=O)N(Cc2ccc(OC)cc2OC)c2ccc(Cl)cc21`, the AC50 in assay [1] is 24.6 µM (active); in [2] it was 25.5 µM (active); in assay [4], 43.2 µM (active); in [6], 40.9 µM (active); in assay [8], 52.1 µM (active); in [10], 44.5 µM (active). Moreover, the half-maximal activity concentration (AC50) in assay [17] was 6.06 µM (active). Moreover, the call in [3], in assay [5], in [7], in assay [9], in [11] and in [12] was inactive. For the same compound, the compound was called inactive in [14], in assay [15], in assay [16] and in [18].

`CCCCCCCCOc1ccc(C(=O)c2ccccc2)c(O)c1`: the result in assay [1], in assay [2], in assay [3], in assay [4], in assay [5] and in assay [6] was inactive. In addition, the result in assay [7], in assay [8], in [9], in assay [10], in assay [11] and in assay [12] was inactive. Also, the outcome in [13], in assay [19], in [14] and in assay [15] was inactive.

Regarding `CC(=O)N1CCN(c2ccc(OC[C@H]3CO[C@](Cn4ccnc4)(c4ccc(Cl)cc4Cl)O3)cc2)CC1`, the compound was classed as inactive in assay [1], in assay [3], in [4], in [5], in assay [6] and in assay [7]. Besides, the result in assay [8], in assay [9], in assay [10], in [17], in [11] and in assay [12] was inactive. Moreover, the compound was classed as inactive in assay [15] and in [16]. For the same compound, the concentration at half-maximal activity (AC50) in [2] is 86.9 µM (active); in assay [3], 56.7 µM (active); in assay [5], 46.1 µM (active); in assay [6], 58.3 µM (active); in assay [7], 58.7 µM (active); in [8], 46.1 µM (active). The half-maximal activity concentration (AC50) was 64.4 µM (active) in assay [9] and 44.3 µM (active) in assay [10].

As for `NC(=O)c1nc(-c2cccc(-c3cc(F)ccc3OCC(F)(F)C(F)(F)F)c2)n[nH]1`, the compound was called inactive in [1] and in assay [17]. Also, the AC50 in [2] was 76.1 µM (active); in assay [3], 65.9 µM (active); in assay [4] it was 79.6 µM (active); in assay [5], 74 µM (active); in assay [6], 87.4 µM (active); in [7], 70.5 µM (active). The half-maximal activity concentration (AC50) in assay [8] was 86.6 µM (active); in assay [9], 72.7 µM (active); in [10], 86.3 µM (active); in assay [11] it was 26.8 µM (active); in [12] it was 25.9 µM (active); in assay [13] it was 9.38 µM (active). Also, the AC50 in assay [14] is 28.7 µM (active); in assay [15], 27.8 µM (active); in assay [16], 28.1 µM (active); in assay [18], 26 µM (active).
